Test results as given in paper PMC12136788.
Changes are numbered by the printed parent chain. Over roughly 24,000 sequences, “enrichment r” has its median near 0.99; the highest 2% begin near 3.7. The entries come from a sample that favours the highest values as a whole.

T1: UNK ZnF1-3 (human, UniProt Q9C0B0 31-174)
T1 sequence: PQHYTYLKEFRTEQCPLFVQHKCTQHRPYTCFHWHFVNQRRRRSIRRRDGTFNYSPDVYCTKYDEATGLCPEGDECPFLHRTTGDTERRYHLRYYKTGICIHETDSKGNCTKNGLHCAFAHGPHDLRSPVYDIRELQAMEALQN

B1: chr2:217001844:217001845:+_ENSG00000079246_ENST00000392132|hu_hu|hu_hu_hu_mus_False|98_108 (ssRNA)
RNA: GGGAGUUCUACAGUCCGACGAUCACCGACUUGAGGAUUAGCUCUUUUGUCAUAAGCAUAUCGGACGAUGGCGACCAUGUUUAACUCAUCCAAAGCAUGAACGAGAGAGGAAAGGGCAACAGCUGCCGCCUCAUCAUCCUUUGCCAACAGAGGAUUGAGCAUCA
B2: chrX:132781199:132781200:+_ENSMUSG00000042712_ENSMUST00000048687|mus_hu|FALSE|FALSE (ssRNA)
RNA: GGGAGUUCUACAGUCCGACGAUCUGCUAAUAAAAAGCAAGCUAUAUGGUAUUGUUAAUAUCAGAUAAAAAUCAAGGUAAACUACAUUAAAUAGGGGUAAGGAUGGUUUCGAUUAACCUUCCAACGCAUCACUAUAAGUUUGUUCAACAGAGGAUUGAGCAUCA
B3: chr15:90999404:90999405:+_ENSG00000140575_ENST00000268182|hu_hu|FALSE|FALSE (ssRNA)
RNA: GGGAGUUCUACAGUCCGACGAUCCUGCAGAGUCUUUUGGGCAUCACCUUCAUCCAGGGCUUCAUUAAUUAAACCAAUGGCUAAAAUCCUCUCAUGUUCCUCUUGCACCACCAGGUUCACAUGGUCCACGCAAGCUUGGAUAUCCAACAGAGGAUUGAGCAUCA
B4: chr7:34932688:34932689:-_ENSMUSG00000052997_ENSMUST00000102746|mus_mus|FALSE|FALSE (ssRNA)
RNA: GGGAGUUCUACAGUCCGACGAUCCAAGAGCUUCUUUCUUGGGUUUGGCUGCUUAUUCAAAAAAAUAGUUCUACACUGGUCUAUUUUUCCAGAUAAAAUCUUUAAUCCUUCCAACACUAUCAAGCCGGCGAUCACUGCAUUAGUCAACAGAGGAUUGAGCAUCA
B5: 126502921_126503041_1455_ncRNA_ENSMUSG00000006728_ENSMUST00000140254|mouse|control|control (ssRNA)
RNA: GGGAGUUCUACAGUCCGACGAUCUGGUCGGCUUCAGAGUUUCCACAGAAGAGAGGCCUAAGGCAGAAAAAGACUCAAAGUAUGUGUUAUAUCAAAAAUAGGGGAGUGGGGGCUGGAGAGACGGCUCAGCAGAUAAGACUGCUCCAACAGAGGAUUGAGCAUCA
B6: 31404426_31405736_1086_CDS_ENSG00000196792_ENST00000355683|human|control|control (ssRNA)
RNA: GGGAGUUCUACAGUCCGACGAUCAGUCACUAAAAAAUCAAAUUCUUUCAGUGCUUCCUCAGUAUCAGGAUCGUCAGUUAGGUCAGCAGCUAAACCUUCAUUACCUAUUUUAUGUUUAUUCAUCCGAUGUUUGUCUUUUCCUUCCAACAGAGGAUUGAGCAUCA
B7: chrX:132781199:132781200:+_ENSMUSG00000042712_ENSMUST00000048687|mus_hu|motif|central (ssRNA)
RNA: B2 RNA with U82G, A83G
B8: 63494515_63562186_783_3pUTR_ENSMUSG00000025964_ENSMUST00000114107|mouse|control|control (ssRNA)
RNA: GGGAGUUCUACAGUCCGACGAUCUAGUGGAUCUCCACGUAGUCAGAAGAUAGCAAACCAUUGUUCAGUGUGAGGUCAAGAAUGAACUUGGAGCCGAAAGCUUCGAUCUGGAAGCUUGCCUGGGCCAGAUGCACAGCCUUAUUGCAACAGAGGAUUGAGCAUCA
B9: chr12:16048344:16048345:+_ENSG00000023734_ENST00000419869|hu_hu|hu_hu_hu_mus_True|68_98 (ssRNA)
RNA: GGGAGUUCUACAGUCCGACGAUCAGAUCGUCCAUAAGUUAUAACCAAAAUCUCUCCUUCAGGAAUAUAUUCCAUACUGCUAACAGACAUAUUAAAAUUCAGAGAUUUCACUUCUGUCAUUGUGGCAUGAUCCCAGAGCCGAACCAACAGAGGAUUGAGCAUCA
B10: chr3:176740097:176740098:-_ENSG00000177565_ENST00000430069|hu_mus|hu_hu_hu_mus_True|78_78 (ssRNA)
RNA: GGGAGUUCUACAGUCCGACGAUCUGUUUUGUAUACCACAAAAGGAGGCACUUUCAGUAUCUGUAAAAGGUGUUUAGUCCUAAAACAUACUCACCUAGAGGAUAACUCAGGAAAACAAUCUGUUACACUCUAAGACCUACUCCACAACAGAGGAUUGAGCAUCA
B11: chr3:9848215:9848216:+_ENSG00000241553_ENST00000287613|perfect_dup|FALSE|FALSE (ssRNA)
RNA: GGGAGUUCUACAGUCCGACGAUCAUCACUGGGGCCAGUCACAGCCACUGGAGCUGGAGGUUGGUUUUUUUGUUUGUUUAAAAAAAAAAAAAAAAAGACAAAAAGGUUACAGUCUUCUACAAGCACAGAGUUUAGGUUUCAAGACAACAGAGGAUUGAGCAUCA
B12: 122244776_122244896_1956_3pUTR_ENSMUSG00000039735_ENSMUST00000162409|mouse|control|control (ssRNA)
RNA: GGGAGUUCUACAGUCCGACGAUCGAAAAAGCACACAUCCUUUACACACACUUAGGCAGGACAGAAAGCAAAAGGCAUCGAUUAAGCUUCCACACCAGCAUCACUUGAACAGUAAGGCGUCAAAGAGUUUCUGGUGGCAGUAUUCAACAGAGGAUUGAGCAUCA
B13: chr3:9848215:9848216:+_ENSG00000241553_ENST00000287613|perfect_dup|FALSE|FALSE (ssRNA)
RNA: GGGAGUUCUACAGUCCGACGAUCCAAUAACGUAUAAUCACUGGGACCAGUCACAGCCACUGGAGGUGGAGGUUUAAAAAAAAAAAAAAAAAAAAAGACAAAAAGGUUACAGUAUCCUACAAGCACAGAGUUUAAGUUUCAAGACAACAGAGGAUUGAGCAUCA
B14: 25243085_25243205_1728_CDS_ENSMUSG00000059669_ENSMUST00000075954|mouse|control|control (ssRNA)
RNA: GGGAGUUCUACAGUCCGACGAUCUCCUGAGCUCUUUUUUGAUUCGUUGUAUUUUUUUUCAAAAAGUUUCUUUUCAAGUAAGCUCACUUCUUCAUGGAGAGCAGAGGUCUUUAUUCUCAGUAAGAAGGAGAAGAUGUUUAGUAUCAACAGAGGAUUGAGCAUCA

The binders below were run against T1, UNK ZnF1-3 (assay: nsRBNS (natural sequence RNA bind-n-seq); RBNS binding buffer (assumed for nsRBNS): 25 mM Tris pH 7.5, 150 mM KCl, 3 mM MgCl2, 0.01% Triton X-100, 500 ug/ml BSA, 20 U/ml SUPERase-In, 4 C; UNK is unkempt and MSI1 is Musashi-1; names of the RNAs are library labels; protein concentration not given here; high values mean tight binding).
For B1, the binding signal was 2.19 enrichment R.
For B2, the binding signal was 5.13 enrichment R.
Binder B3 has a binding signal of 1.38 enrichment R.
B4 showed a binding signal of 1.12 enrichment R.
In the case of B5, the binding signal is reported as 3.33 enrichment R.
B6 showed a binding signal of 0.927 enrichment R.
In the case of B7, the binding signal is reported as 5.74 enrichment R.
B8 gave a binding signal of 1.25 enrichment R.
With B9 the binding signal was 1.19 enrichment R.
In the case of B10, the binding signal is reported as 0.869 enrichment R.
With B11 the binding signal was 9.16 enrichment R.
B12 showed a binding signal of 1.73 enrichment R.
In the case of B13, the binding signal is reported as 9.16 enrichment R.
B14 showed a binding signal of 0.743 enrichment R.
